Results on 93 compounds are retold here after PubChem BioAssay AID624040 (The Scripps Research Institute Molecular Screening Center, 2012).

Each structure is given as a SMILES string. Where “and” joins values, the source holds several entries; their conditions need not be identical. Identical values can stand only once. The whole screen tested about 360,000 compounds, of which about 2,100 (0.58%) were called active.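 How the source made its calls: active means inhibition above a per-plate cutoff, the mean of that plate's test compounds plus 3 SD (cut at about 27% in these data); inactive means the rest.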 Only a selection was taken, and actives are over-represented in it overall. Some structures have more than one record in an assay (separate samples or runs), and their calls can disagree.

In the test the target is Muscarinic acetylcholine receptor M5 (Homo sapiens) (UniProt P08912). As to the kind of experiment: CHRM5 blockers of acetylcholine calcium response – CHO cells, Fluo-8 calcium fluorescence, primary screen (AID 624040).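 Further: 0% = acetylcholine EC80 with DMSO and 100% = DMSO without agonist.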 To be noted: CHO-hM5 cells, ACh EC80, at 3 µM, stronger effect = higher value.
Chain of Muscarinic acetylcholine receptor M5 (Homo sapiens) (P08912 whole entry, looked up): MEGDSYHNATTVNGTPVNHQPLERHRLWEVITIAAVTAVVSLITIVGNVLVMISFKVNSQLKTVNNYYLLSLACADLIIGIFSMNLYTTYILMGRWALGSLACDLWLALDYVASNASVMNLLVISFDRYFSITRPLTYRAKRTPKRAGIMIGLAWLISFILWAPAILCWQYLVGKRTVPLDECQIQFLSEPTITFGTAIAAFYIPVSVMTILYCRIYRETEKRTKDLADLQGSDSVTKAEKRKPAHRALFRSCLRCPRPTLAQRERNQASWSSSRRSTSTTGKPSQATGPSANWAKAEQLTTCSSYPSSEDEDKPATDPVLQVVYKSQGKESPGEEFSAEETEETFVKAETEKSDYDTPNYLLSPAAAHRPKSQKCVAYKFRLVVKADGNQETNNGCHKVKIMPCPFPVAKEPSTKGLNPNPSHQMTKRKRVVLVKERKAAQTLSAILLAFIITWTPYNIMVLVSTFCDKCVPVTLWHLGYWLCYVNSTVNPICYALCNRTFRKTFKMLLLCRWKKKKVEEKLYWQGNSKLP
For `CCN(CC)CCC(c1ccc2c(c1)OCO2)c1c(OC)cc(OC)c2c(-c3ccccc3)cc(=O)oc12` (stereo not drawn), the inhibition was 7.48% (inactive).

For `COc1cccc(OC)c1C(=O)Nc1c(C(=O)N2CCN(c3ccccn3)CC2)oc2ccccc12`, the inhibition was 9.59% (inactive). `COc1ccc2[nH]c(=O)c(CN(Cc3cccnc3)S(=O)(=O)c3ccccc3F)cc2c1`: the inhibition was 27.3% (active).

For `O=C(Nc1ccc(S(=O)(=O)NCC2CCCO2)cc1)c1ccc(F)cc1` (stereo not drawn), the inhibition was 1.2% (inactive).

As for `CC(=O)N1CCN(Cc2cc(=O)oc3cc(C)ccc23)CC1`, the inhibition is -1.45% (inactive). For the compound `Cc1ccccc1NC(=O)Cc1nc(COC(=O)C(C)(C)Oc2ccc(Cl)cc2)cs1`, the inhibition was 0.92% (inactive). For `FC(F)Oc1ccccc1NC(=S)Nc1cccc(Cl)c1Cl` the value was -7.36% (inactive); for `COc1ccccc1C(CNC(=O)c1ccc(C)c(S(=O)(=O)N2CCCCC2)c1)N(C)C` (stereo not drawn), 98.7% (active); for `COC(=O)CN(C(=S)Nc1ccc(Cl)cc1)C1CC(=O)N(c2ccc(OC)cc2)C1=O` (stereo not drawn), 11.6% (inactive).

For the compound `CCOC(=O)c1nc(-c2ccc3c(c2)OCO3)[nH]c1C`, the inhibition was 3.11% (inactive).

As for `CCN(CC(=O)Nc1ccccc1C(=O)NC1CC1)Cc1cccs1`, the inhibition is -5.91% (inactive). On to `Cc1cc(C)c(OCC(=O)N(Cc2cccs2)C2CCS(=O)(=O)C2)c(C)c1` (stereo not drawn), for which the inhibition was 5.07% (inactive). `O=C(c1ccc(F)cc1)N1CCC(C(=O)N2CCN(S(=O)(=O)c3ccccc3Br)CC2)CC1`: the inhibition was 4.21% (inactive).

Regarding `O=C(CSc1nnc(-c2c[nH]c3ccccc23)n1-c1ccc(F)cc1)NCc1ccco1`, the inhibition was -3.75% (inactive). As for `COc1cccc(CNC(=O)CCC2CCCN(C(=O)c3ccoc3C)C2)c1` (stereo not drawn), the figure is 12.6% (inactive); as for `Cc1cc(Br)ccc1NC(=O)c1sc2ncn(CC(=O)N3CCN(c4ccccn4)CC3)c(=O)c2c1C`, -9.8% (inactive). Regarding `CCOc1ccc(C(=O)NCC(=O)N2CCCCCCC2)cc1OCC`, the inhibition is 1.82% (inactive). As to `Cc1cc2cc(CNC(=O)c3cccs3)ccc2[nH]1`, the inhibition was 97.7% (active). `Cc1ccc(OCc2cc(C(=O)N(C)CCn3ccnc3C)no2)cc1C`: the inhibition was -4.53% (inactive). For `CC(=O)Nc1ccc(NC(=O)C(C)OC(=O)C2CC(=O)N(CCc3ccccc3)C2)cc1` (stereo not drawn) the value was 7.46% (inactive); for `c1ccc(COc2ccccc2CNCc2cccnc2)cc1`, 6.7% (inactive). For `COc1ccc(C(C(=O)NCC2CCCO2)N(C(=O)Cn2nnc3ccccc32)c2ccc(NC(C)=O)cc2)cc1OC` (stereo not drawn) the value was -5.21% (inactive).

Turning to `CCOc1ncccc1C(=O)OCC(=O)NC1CC1`, the inhibition was 10.6% (inactive).

In the case of `COc1ccccc1CNc1nc(Nc2ccccc2Cl)c2sccc2n1`, the inhibition was 11.1% (inactive).

With `O=C(Cc1ccc(S(=O)(=O)N2CCOCC2)s1)NCCOc1ccccc1F`, the inhibition is -4.35% (inactive). Consider `CCOCCn1[nH]c2ccccc2c1=O`, for which the inhibition is 3.03% (inactive). For `COc1ccccc1C(CNC(=O)c1cccc(S(=O)(=O)Nc2ccc(F)cc2)c1)N(C)C` (stereo not drawn) the value was 98% (active); for `CSCCC(C(=O)NC1=NCCS1)N1C(=O)c2ccccc2C1=O` (stereo not drawn), 6.62% (inactive); for `CCC(C)(C)NC(=O)c1cc([N+](=O)[O-])ccc1N1CCCCC1`, 6.53% (inactive).

Turning to `CCc1ccc(-c2cc(C)no2)cc1S(=O)(=O)NCCc1ccc(S(N)(=O)=O)cc1`, the inhibition is -7.03% (inactive).

Turning to `CCC1CCC/C1=N\NC(=O)c1ccc(Cl)cc1` (stereo not drawn), the inhibition was 27.5% (active). For the compound `COc1ccc(C)cc1NC(=O)C(OC(=O)c1cccc(S(=O)(=O)N(C)c2ccccc2)c1)c1ccccc1` (stereo not drawn), the inhibition was -1.67% (inactive). For `C/C(=N\NC(=O)c1cccc([N+](=O)[O-])c1)c1cccnc1`, the inhibition was 0.74% (inactive).

Take `CN(C)C(=O)c1ccc2c(c1)C1C3CCC(C3)C1C(c1ccccc1)N2` (stereo not drawn): the inhibition is -2.46% (inactive).

As for `CC[C@]12c3[nH]c4ccc(Cl)cc4c3CCN1C(=O)[C@@H](CC(=O)NCCCOC)C[C@@H]2C(=O)N1CCN(C(=O)C2CC2)CC1`, the inhibition is 0.99% (inactive). For `O=C(/C=C(O)/C=C/c1ccc(O)cc1)/C=C/c1ccc(O)cc1` the value was 54.8% (active).

`CC(C)c1ccc(NC(=O)CCN2C(=O)c3ccc([N+](=O)[O-])cc3C2=O)cc1`: the inhibition is -6.62% (inactive). Take `N#Cc1c(NC(=O)c2ccc(N3CCOCC3)c([N+](=O)[O-])c2)sc2c1CCCC2`: the inhibition is 2.95% (inactive). Turning to `CN(Cc1cccnc1)C(=O)c1cc(COc2ccc3ncccc3c2)on1`, the inhibition was 42.6% (active).

With `CC1OC2C(OC1C)N(S(C)(=O)=O)CCN2S(C)(=O)=O` (stereo not drawn), the inhibition is -2.68% (inactive). As to `NC(=O)C1(N2CCCCC2)CCN(C2CC(=O)N(Cc3ccc(N4CCCC4=O)cc3)C2=O)CC1` (stereo not drawn), the inhibition is -5.49% (inactive). For `COc1ccc(C(c2nnnn2C2CCCCC2)N2CCN(c3ccccc3F)CC2)cc1` (stereo not drawn) the value was -15.7% (inactive); for `COc1ccccc1OCCNC(=O)CCNC(=O)c1ccccc1Cl`, 17.2% (inactive).

Turning to `COc1cc(NC(=O)c2ccccc2NS(=O)(=O)c2ccc(Cl)s2)cc(OC)c1`, the inhibition was 14.3% (inactive). For `C[C@@H](CN1CCC[C@H]1CN1C(N)=NC[C@@H]1Cc1ccccc1)N1C[C@@H](Cc2ccccc2)N(CCCC2CCCC2)C1=N` the value was 28.9% (active). As for `COc1cccc(C(O)c2nc(-c3ccc(C)c(C)c3)cs2)c1` (stereo not drawn), the figure is 2.71% (inactive); as for `COc1cc(C(CCN2CCN(c3ccccc3)CC2)c2c(OC)cc(OC)c3ccc(=O)oc23)cc(OC)c1OC` (stereo not drawn), 17% (inactive); as for `COC(=O)c1c(-c2cccs2)csc1NC(=O)CSc1ncnc2sc(C)c(C)c12`, -0.42% (inactive).

For the compound `O=C(NCc1cccnc1)c1nc(-c2cccs2)no1`, the inhibition was 5.2% (inactive). As for `C=CCC(NC(=O)Cc1ccccc1)C(=O)NCCC` (stereo not drawn), the inhibition was -3.26% (inactive). As for `CCCCOC(=O)c1ccc(NC(c2ccc(C)cc2)P(=O)(OC)OC)cc1` (stereo not drawn), the figure is 8.39% (inactive). For `COc1ccc(S(=O)(=O)NCCOc2ccccc2)cc1F`, the inhibition was -2.02% (inactive). Take `CN(C)C(CNC(=O)c1cccc(S(=O)(=O)Nc2ccc(Br)cc2)c1)c1ccco1` (stereo not drawn): the inhibition is 4.75% (inactive).

In the case of `CC(NC(=O)c1ccc(Cl)cc1)C(=O)N1CCCCC1` (stereo not drawn), the inhibition is -2.56% (inactive).

As to `CCN1CCN(C(=O)Cn2nc(C)n3c(cc4c(OC)cccc43)c2=O)CC1`, the inhibition was 2.41% (inactive). As for `O=C(c1ccc(N2CCCC2=O)cc1)N1CCN(c2ccc(C(F)(F)F)cc2[N+](=O)[O-])CC1`, the figure is 29.3% (active). As for `CC(C)CC(=O)NC(=S)NNC(=O)c1cccc([N+](=O)[O-])c1`, the inhibition was 32.7% (active).

As to `CCc1ccc(N(C(=O)c2csnn2)C(C(=O)NC2CCCCC2)c2cccnc2)cc1` (stereo not drawn), the inhibition was -0.48% (inactive). As for `CCCCN(C(=O)C(CCSC)N1C(=O)c2ccccc2C1=O)c1c(N)n(CCC)c(=O)[nH]c1=O` (stereo not drawn), the figure is -3.24% (inactive); as for `Cc1ccc(NC(=O)c2cc([N+](=O)[O-])ccc2Cl)c(O)c1`, 1.06% (inactive).

As to `Cc1ccccc1CSc1nnc(-c2ccccn2)n1N`, the inhibition was -0.16% (inactive). `CC(=O)c1ccc(S(=O)(=O)Nc2ccc(C(=O)NCC(c3ccccc3)N(C)C)cc2)cc1` (stereo not drawn): the inhibition was 0.82% (inactive). Turning to `CCCCN(C)Cc1c(C)[nH]c2ccc(Cl)cc2c1=O`, the inhibition was -2.11% (inactive). For the compound `O=C(Nc1ccc(Cl)cn1)c1cnn2cccnc12`, the inhibition was -6.64% (inactive). For the compound `N#C/C=C\Oc1ccc(Cl)cc1N`, the inhibition is 1.41% (inactive).

For `O=C(Cc1ccc(Cl)cc1)NC(=S)Nc1ccccc1O`, the inhibition is 64.5% (active). For `O=C(c1cncc(Br)c1)N1CCN(c2ccc([N+](=O)[O-])cc2)CC1` the value was 15.7% (inactive); for `CCN(CC)C(=O)C1CCCN(Cc2cccc(Cl)c2)C1` (stereo not drawn), 2.81% (inactive).

For `O=C(OCc1nnc(-c2ccccc2)o1)c1cc(=O)[nH]c2ccccc12`, the inhibition is 6.31% (inactive). Consider `COCCn1c(SCC(=O)Nc2cc(OC)ccc2OC)nc2c(c1=O)SC(C)C2` (stereo not drawn), for which the inhibition was 3.68% (inactive). In the case of `Cc1cccc(NS(=O)(=O)c2ccc(C)c(C(=O)NCC(c3ccccc3)N(C)C)c2)c1` (stereo not drawn), the inhibition was 5.12% (inactive). With `c1cc(-n2cnnn2)ccc1NC1=NCCC1`, the inhibition was -8.17% (inactive).

As for `CCOC(=O)c1c(/N=C/C2C(=O)CC(C)(C)CC2=O)sc(C)c1C`, the inhibition was -2.97% (inactive). For `S=C(NCCCc1ccccc1)Nc1ccc(Br)cc1` the value was 27.8% (active). For `O=C(NCCN1CCN(C(=O)c2cccc([N+](=O)[O-])c2)CC1)C(=O)NCc1ccc(Cl)cc1`, the inhibition is 10.1% (inactive). In the case of `Cc1ccc(NC(=O)c2ccc(Oc3ncccn3)cc2)cc1`, the inhibition was 9.93% (inactive). As for `CCCCCc1c(-c2cccc(Br)c2)ncn1CCc1ccccc1OC`, the inhibition is -1.26% (inactive). For `CCc1ccc[n+](-c2nc([O-])sc2C=O)c1` the value was 9.19% (inactive); for `Cc1onc(-c2ccccc2)c1-c1nnc(COC(=O)c2ccc(N(C)C)cc2)o1`, 66.8% (active); for `CC(C)CN(C(=O)CSc1ncnc2sccc12)C1CCS(=O)(=O)C1` (stereo not drawn), 1.5% (inactive). For `COC(=O)[C@@]12C[C@@H](CC(=O)N3CCCCC3)C(=O)N(Cc3ccc4c(c3)OCO4)C1=CCC(C)(C)C2` the value was -4.41% (inactive); for `CCCCCc1c(-c2ccc(OC)c(OC)c2)ncn1CCc1ccccc1OC`, 15.1% (inactive); for `CSCCC(NC(=O)COc1ccccc1)C(=O)Nc1ccc(C)cc1` (stereo not drawn), 0.42% (inactive). As for `CO/N=C(\C(=O)N[C@@H]1C(=O)N2C(C(=O)O)=C(COC(C)=O)CS[C@H]12)c1csc(N)n1` (stereo in doubt), the inhibition is 0.17% (inactive) and 51.3% (active) and 30.6% (active). On to `Cc1cc(Br)ccc1NC(=O)c1cnc(N2CCN(c3ccccn3)CC2)c2ccccc12`, for which the inhibition was 27.7% (active). For `Cc1ccc(C(=O)Nc2c(-c3ccccc3)[nH][nH]c2=O)cc1` the value was -12.3% (inactive); for `COc1ccc(CC(=O)NC2CCSc3ccccc32)cc1OC` (stereo not drawn), 17.6% (inactive); for `CC(C)(C)[C@H]1C=C(C(=O)NCc2ccccc2)O[C@@H](OCc2ccc(CO)cc2)C1`, 27% (active). Take `O=C(CSc1nccc(=O)[nH]1)Nc1ccc(N2CCOCC2)c(Cl)c1`: the inhibition was 12.6% (inactive). As for `CC[C@@H](C)[C@@H]1CN([C@@H](C)CN2CCC[C@H]2CN2C(N)=NC[C@H]2C(C)C)C(=N)N1CCc1ccc(Cl)c(Cl)c1`, the figure is -2.75% (inactive); as for `Cc1ccc(C(=O)C[n+]2cc(-c3ccccc3)n3c2CCCCC3)cc1`, 4.95% (inactive) and 0.73% (inactive). As for `N#C/C(=C/c1ccc(N2CCCCC2)o1)C(=O)NCCc1c[nH]c2ccccc12`, the figure is 31.6% (active); as for `NC(=O)C1CCN(C(=O)c2ccc(F)c(S(=O)(=O)N3CCOCC3)c2)CC1`, 13.8% (inactive).

Broadly, the inhibition is the change of the read-out against control, counted positive when it falls.
